Data as given in PubChem BioAssay AID1159580 (chemical genetic matrix, 2015).
Out of some 5,500 compounds screened, about 2,000 (36%) were called active. Not shown: some 18% with an inconclusive outcome. No stated cut-off is given here; in the data, active means normalized growth mostly below about 0.91 (no sharp cut-off); inconclusive means no clear call, values can overlap the other calls; inactive means mostly above about 0.92. Some of the results follow.

Test: chemical genetic growth profiling, strain panel (AID 1159580);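 further: tested at 20 µM; growth read once vehicle control cultures reached saturation at 30 °C; 1 = growth at the plate median or of vehicle wells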
Conditions: S. cerevisiae deletion strains, growth OD

Measured: normalized growth

CCC1(O)CC(OC2CC(N(C)C)C(OC3CC(O)C(OC4CCC(=O)C(C)O4)C(C)O3)C(C)O2)c2c(cc3c(c2O)C(=O)c2c(O)cccc2C3=O)C1C(=O)OC (stereo not drawn)
active: locus YML032C, strain rad52, stronger effect = lower value 0.893
inactive: locus YAL013W, strain DEP1, stronger effect = lower value 0.986 | locus YBR021W, strain FUR4, stronger effect = lower value 1.07 | locus YBR229C, strain ROT2, stronger effect = lower value 1 | locus YCL029C, strain bik1, stronger effect = lower value 1 | locus YDL035C, strain GPR1, stronger effect = lower value 0.978 | locus YDL074C, strain BRE1, stronger effect = lower value 0.998 | locus YDL101C, strain DUN1, stronger effect = lower value 0.992 | locus YDL134C, strain PPH21, stronger effect = lower value 1.01 | locus YDL185W, strain tfp1, stronger effect = lower value 1.01 | locus YDL192W, strain arf1, stronger effect = lower value 1.01 | locus YDR101C, strain arx1, stronger effect = lower value 1.01 | locus YDR150W, strain NUM1, stronger effect = lower value 1 | locus YDR162C, strain NBP2, stronger effect = lower value 0.981 | locus YDR318W, strain mcm21, stronger effect = lower value 1.01 | locus YDR388W, stronger effect = lower value 1.01 | locus YDR502C, strain sam2, stronger effect = lower value 1 | locus YEL061C, strain CIN8, stronger effect = lower value 1.01 | locus YER110C, stronger effect = lower value 1.01 | locus YER155C, strain BEM2, stronger effect = lower value 1.01 | locus YER167W, strain BCK2, stronger effect = lower value 1.01 | locus YGL078C, strain dbp3, stronger effect = lower value 1.01 | locus YGL086W, strain mad1, stronger effect = lower value 0.992 | locus YGL248W, strain PDE1, stronger effect = lower value 0.981 | locus YGR135W, strain pre9, stronger effect = lower value 1.01 | locus YGR229C, strain SMI1, stronger effect = lower value 0.96 | locus YGR252W, strain gcn5, stronger effect = lower value 1.03 | locus YHR030C, strain SLT2, stronger effect = lower value 1 | locus YHR079C, strain IRE1 (second series), stronger effect = lower value 1.01 | locus YHR094C, strain hxt1, stronger effect = lower value 1.01 | locus YHR129C, strain ARP1, stronger effect = lower value 0.995 | locus YHR200W, strain rpn10, stronger effect = lower value 1.01 | locus YIL066C, strain RNR3, stronger effect = lower value 1 | locus YIL073C, strain SPO22, stronger effect = lower value 1.04 | locus YIL125W, strain kgd1, stronger effect = lower value 1 | locus YIR030C, strain dcg1, stronger effect = lower value 1.01 | locus YJL095W, strain BCK1, stronger effect = lower value 0.983 | locus YJL134W, strain LCB3, stronger effect = lower value 1.01 | locus YJL168C, strain set2, stronger effect = lower value 1.01 | locus YJL187C, strain SWE1 (second series), stronger effect = lower value 0.998 | locus YJR043C, strain POL32, stronger effect = lower value 0.986 | locus YJR075W, strain HOC1, stronger effect = lower value 0.975 | locus YKL009W, strain mrt4, stronger effect = lower value 1.01 | locus YKL068W, stronger effect = lower value 1 | locus YKL085W, strain MDH1 (second series), stronger effect = lower value 0.993 | locus YKL085W, strain MDH1, stronger effect = lower value 0.993 | locus YKR001C, strain vps1, stronger effect = lower value 1.01 | locus YLR039C, strain RIC1, stronger effect = lower value 0.981 | locus YLR058C, strain SHM2, stronger effect = lower value 1 | locus YLR102C, strain apc9, stronger effect = lower value 1.01 | locus YLR262C, strain YPT6, stronger effect = lower value 0.958 | locus YLR268W, strain sec22, stronger effect = lower value 0.98 | locus YLR330W, strain CHS5, stronger effect = lower value 1 | locus YLR342W, strain FKS1 (second series), stronger effect = lower value 0.976 | locus YLR371W, strain rom2, stronger effect = lower value 1.01 | locus YLR418C, strain cdc73, stronger effect = lower value 1.01 | locus YML016C, strain PPZ1, stronger effect = lower value 0.997 | locus YML124C, strain tub3, stronger effect = lower value 0.999 | locus YMR078C, strain ctf18, stronger effect = lower value 1.01 | locus YMR223W, strain ubp8, stronger effect = lower value 1 | locus YMR263W, strain SAP30, stronger effect = lower value 0.998 | locus YMR307W, strain GAS1, stronger effect = lower value 0.601 | locus YNL067W, strain RPL9B, stronger effect = lower value 0.992 | locus YNL233W, strain BNI4, stronger effect = lower value 0.997 | locus YNL250W, strain rad50, stronger effect = lower value 0.999 | locus YNL271C, strain bni1, stronger effect = lower value 1 | locus YNL298W, strain CLA4, stronger effect = lower value 1.02 | locus YNL307C, strain MCK1, stronger effect = lower value 1.01 | locus YNR052C, strain pop2, stronger effect = lower value 0.996 | locus YOL006C, strain TOP1, stronger effect = lower value 0.812 | locus YOL012C, strain htz1 0.589 | locus YOL147C, strain pex11, stronger effect = lower value 1.01 | locus YOR061W, strain CKA2, stronger effect = lower value 1 | locus YOR069W, strain VPS5, stronger effect = lower value 1 | locus YOR136W, strain idh2, stronger effect = lower value 1 | locus YOR144C, strain elg1, stronger effect = lower value 1 | locus YOR184W, strain ser1, stronger effect = lower value 0.982 | locus YOR316C, strain cot1, stronger effect = lower value 1.01 | locus YPR119W, strain clb2, stronger effect = lower value 1.02 | locus YPR141C, strain kar3, stronger effect = lower value 0.986 | locus YPR163C, strain tif3, stronger effect = lower value 1.02 | locus YPR167C, strain met16, stronger effect = lower value 1 | strain wtn01, stronger effect = lower value 0.983
